Test results as given in PubChem BioAssay AID588343 (Broad Institute, 2011).
Out of some 1,200 compounds screened, about 650 (54%) were called active. Not shown: some 5% with an inconclusive outcome.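 How the source made its calls: active means signal-lowering curve whose fitted half-maximal concentration is at or below ten times the top valid dose tested; inconclusive means flat curve with 30 to 70% inhibition, or poor fit; inactive means signal increase, flat within 30%, or potency beyond limit.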 The set was probably picked from earlier hits. Not all results are given here. Entries with a potency or affinity are not part of this list.

Assay: EBV LMP1 TES2 canonical NF-kB signalling blockers – cell-based, HEK293, luciferase, cherry-pick, dose response (AID 588343);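 further: 0% = median of neutral control wells and -100% = MG132 positive control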
Settings: HEK293 LMP1 TES2 NF-kB luciferase reporter, 16 h; series mostly up to 35 µM; activity change, negative = inhibition: at the top concentration

Activity change, negative = inhibition, inactive:
O=[N+]([O-])c1ccc(/C=N/Nc2cc(Cl)nc(-c3ccccc3)n2)cc1 42.9%
COC(=O)C1=C(C)N(c2cc(C)cc(C)c2)/C(=C/c2ccc(O)cc2)C1=O -5.12%
COC(=O)c1ccc(/C=C(/NC(=O)c2ccccc2)C(=O)N2CCOCC2)cc1 10.5%
CC[C@H]1OC(=O)[C@H](C)[C@@H](O[C@H]2C[C@@](C)(OC)[C@@H](O)[C@H](C)O2)[C@H](C)[C@@H](O[C@@H]2O[C@H](C)C[C@H](N(C)C)[C@H]2O)[C@](C)(O)C[C@@H](C)C(=NOCOCCOC)[C@H](C)[C@@H](O)[C@]1(C)O 0.266%
Cc1nnc(NC(=O)CSc2nnc(Cc3cccn3C)n2CCc2ccccc2)s1 3.74%
Cc1ccnc(SCCn2c(N3CCN(c4ccccc4)CC3)nc3c2c(=O)[nH]c(=O)n3C)n1 -12.6%
CSc1nc(N)nc(SCC(=O)C23CC4CC(CC(C4)C2)C3)c1C#N 20.8%
O=C(O)/C=C/c1ccc(Cn2ccnc2)cc1 -7.19%
Oc1[nH]c2ccccc2c1N=Nc1c(F)c(F)c(Cl)c(F)c1F 23.3%
CC(C(=O)N=Nc1c(O)[nH]c2ccccc12)n1cnc2ccccc2c1=O (stereo not drawn) -8.31%
O=C(CCc1ccccc1Cl)N1CCN(S(=O)(=O)c2ccccc2)CC1 -13.7%
COc1ccc(-c2cnc(NCc3cc4c(cc3[N+](=O)[O-])OCO4)n2C)cc1 -18.9%
COC(=O)C(NS(=O)(=O)c1ccc(N2CCCC2=O)cc1)c1ccccc1 (stereo not drawn) -4.56%
CC(C)c1nnc(NC(=O)c2ccc(N3C(=O)CCC3=O)cc2)s1 9.82%
Cn1nc(-c2ccc(N3CCOCC3)c(NS(=O)(=O)c3ccccc3)c2)c2ccccc2c1=O -2.5%
COc1ccc(OC)c2c1sc(=NC(=O)c1ccco1)n2C 6.54%
CCCCCC(=O)N1C[C@@H](O)[C@H](n2cc(C3CC3)nn2)C[C@@H]1c1ccc(C)cc1 6.25%
COc1ccc(C(=O)CSc2nnc(Cc3ccccc3)o2)cc1 -7.07%
CN1C(=O)C(CC(=O)NC2CCCCC2)SC1=Nc1ccccc1 (stereo not drawn) 2.02%
COc1ccc(S(=O)(=O)NC(CC(=O)NCc2ccco2)C(C)C)cc1 (stereo not drawn) -10.8%
CCCc1cc(=O)[nH]c(SCC(=O)NC2CCCCC2)n1 0.752%
CCOC(=O)N1CCC(n2c(=S)[nH]c3ccccc3c2=O)CC1 9.29%
CCOCCCn1cnc2c3cc(F)ccc3n(C)c2c1=O 13.7%
COc1cc(Cl)cc(C(c2c(C(=O)O)[nH]c3ccccc23)c2c(C(=O)O)[nH]c3ccccc23)c1O -3.69%
COc1ccc(CCNC(=O)CSC(=O)c2ccccc2)cc1OC 12.9%
COc1ccc(CCNC(=O)CSc2ccsc2[N+](=O)[O-])cc1OC 1.89%
O=C(c1noc2c1CCCC2)N1CCCCC1 10.1%
COc1cc(/C=C(\C#N)c2ccccn2)ccc1OCc1ccccc1Cl 2.29%
CCOC(=O)c1ccc(NC(=O)CSc2nc(N3CCOCC3)nc(N3CCOCC3)n2)cc1 82.1%
Cn1cc(S(=O)(=O)N2CCN(C(=O)c3ccco3)CC2)c(=O)n(C)c1=O 7.15%
O=C(c1cccs1)N1CC=C(c2ccccc2)CC1 3.11%
O=C(c1ccco1)N1CCN(S(=O)(=O)/C=C/c2ccccc2)CC1 -6.52%
CCN(CC(=O)Nc1ccc(NC(C)=O)cc1)C(=O)c1cccnc1Sc1ccc(C)c(C)c1 -7.7%
COCCN1Cc2cccc(C(=O)N3CCN(c4cc(C)ccc4C)CC3)c2C1=O -8.16%
CCOC(=O)c1ccc(NC(=S)N2CCSC2c2ccc(OC)cc2)cc1 (stereo not drawn) 6.65%
COC(=O)C1=C(C)NC(C)=C(C(=O)OCC(C)C)C1c1ccccc1[N+](=O)[O-] (stereo not drawn) 18.9%
O=C(O)C1CC(=O)N(c2ccc(Br)cc2)C1 (stereo not drawn) -4.39%
CCCC(C)NC(C)C(=O)NC1CCCC1 (stereo not drawn) -5.6%
CCCCCCNC(=O)O[C@]12C[C@@H](C(=O)OC)[C@@H](C(=O)OC)C[C@@]1(O)CN(S(=O)(=O)c1ccc(C)cc1)C2 -2.65%
Cc1nc(N)nc(SCc2ccc([N+](=O)[O-])cc2)c1N -1.43%
Brc1cccc(-c2cnco2)c1 10.1%
CC(C)NCC(O)COc1cccc2ccccc12 (stereo not drawn) -3.16%
Cc1ccc(NC(=S)NCc2cccs2)cc1 -5.01%
Cc1ccc(CCNC(=O)Cc2ccc(NC3=NC4CS(=O)(=O)CC4S3)cc2)cc1 (stereo not drawn) -1.43%
CCC(=O)OC1c2ccccc2C(=O)N1Cc1ccccc1 (stereo not drawn) -7.48%
CC1=CC(=NOC(=O)/C=C/c2ccccc2)C=C(C)C1=O 6.6%
O=C1CC(c2ccccc2)Oc2ccccc21 (stereo not drawn) 3.68%
COc1ccccc1C1(CC(=O)O)CCOC(C)(C)C1 (stereo not drawn) -4.13%
O=C(Cn1cc(CNC(=O)C2CCCCC2)nn1)Nc1cc(C(F)(F)F)ccc1Cl -8.87%
COC(=O)c1[nH]c2ccc(C)cc2c1NC(=O)NC1CCCCC1 23.4%
Cn1cc(CC(=O)NCCCN2CCCC2)c2ccccc21 6.09%
O=C(NCCCN1CCCCC1)c1ccc2c(c1)NC(=O)c1ccccc1S2 37.7%
COc1ccc(S(=O)(=O)N2CCC(C(=O)NC3CC3)CC2)cc1OC -3.85%
CCCNC(=O)N1CCN(S(=O)(=O)c2ccc(C)c(C)c2)CC1 -10.3%
O=C(O)c1ccc(-n2cncn2)c([N+](=O)[O-])c1 15%
O=S(=O)(N/N=C/c1ccccc1F)c1ccccc1 -3.49%
CCSc1nc2ccc(OC)cc2cc1C#N 10.6%
O=[N+]([O-])c1cc(/C=N\O)ccc1Oc1ccc(F)cc1 9.78%
CCOC(=O)c1sc2nc(C)nc(NCc3ccccc3)c2c1C 32.4%
Cn1c(=O)c2ncn(CC(=O)O)c2n(C)c1=O -11.1%
COc1ccc(C(Nc2ccccn2)c2oc(CO)cc(=O)c2O)cc1 (stereo not drawn) -2.04%
Cc1ccc2c(c1)N(CC(=O)N1CCCC1)C(=O)c1cccnc1O2 2.23%
COc1ccc(S(=O)(=O)N2CCN(CC(=O)Nc3ccc(C)c(F)c3)CC2)cc1 -3.25%
O=C(NCc1ccccc1Cl)C1CCCN1S(=O)(=O)c1ccc(F)cc1 (stereo not drawn) -9.02%
Cc1ccc(C2=C/C(=C\c3cccnc3)C(=O)O2)cc1 -11.9%
N=C1S/C(=C\c2ccccc2)C(=O)N1c1ccc(F)cc1 -6.59%
O=C1c2ccccc2C(Nc2cccnc2)N1Cc1ccccc1 (stereo not drawn) -7.37%
CC1S/C(=C(\C#N)C(=O)NCc2ccco2)N(Cc2ccco2)C1=O (stereo not drawn) -4.58%
